Results as given in PubChem BioAssay AID1863 (Southern Research Specialized Biocontainment Screening …, 2009).
About 480 (0.16%) of roughly 300,000 compounds were called active.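 The calls were made as follows: active = inhibition over 29.93%, a cutoff 3 SD above the screen mean, later confirmed by dose response; inconclusive = inhibition over 29.93% but no dose response follow-up; inactive = inhibition at most 29.93% or unconfirmed.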 A selection follows. Measured potencies and affinities stand elsewhere.

assay: PhoP-dependent GFP reporter repression – Salmonella Typhimurium, primary screen (AID 1863);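 also: 0% = low Mg2+ inducing control and 100% = high Mg2+ repressing control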; settings: S. Typhimurium PhoP-regulated promoter GFP reporter, 4 h; at 50 µM; active compounds read high

inhibition, inactive:
O=C(COC(=O)c1cc[n+]([O-])cc1)Nc1c(Cl)cccc1C(F)(F)F 0.58%
Cc1occc1-c1nnc(SCCNCCO)o1 -0.93%
CCn1ccnc1[C@@H]1C[C@H]2CN(Cc3cccc(Cl)c3)C(=O)[C@]23CCCN13 3.68%
CCN1C(=O)CSc2ccc(C(=O)NCc3ccc(OC)cc3)cc21 -1.69%
COc1ccc(S(=O)(=O)NN=C2CCCC2)cc1 1.9%
O=C(c1oc(=O)c2ccccc2c1-c1ccccc1)N1CCC(O)CC1 18.1%
CCOc1ccccc1N1CCN(CC(=O)Nc2ncc(C)s2)CC1 -2.9%
Oc1cccc(/C=N/N=C/c2cccc(O)c2O)c1O 16.2%
Oc1cccc(C=NCc2ccccc2)c1 4.18%
Oc1c(Br)cc(Br)cc1C=NCc1ccc(F)cc1 10.4%
O=C(Cc1ccccc1)N/N=C/c1cc(Br)cc(Br)c1O -8.98%
CCOc1ccccc1N(CC(=O)N/N=C(\C)c1cccc(Br)c1)S(C)(=O)=O -0.46%
CC(C)C[C@H](NC(=O)c1[nH]cnc1C(=O)N[C@H](C)c1ccccc1)C(=O)OC(C)(C)C -2.19%
CCCCCCCCCCCCOC(=O)C[N+](C)(C)C 0.96%
CCCCCCCCOC(=O)C[N+](C)(C)C/C=C(/C)Cl 2.02%
Cc1cc(C(=O)NCCN2CCOCC2)ccc1[N+](=O)[O-] -2.2%
Nc1nc(-c2ccccn2)nc(N)c1Cc1ccc(Cl)cc1Cl 3.01%
Cc1nc(N)c(Cc2ccccc2F)c(N)n1 2.15%
COc1ccc(C(=O)NCC(=O)N2CCN(c3ccccc3)CC2)cc1 -3.55%
COCc1c(C(=O)N/N=C/c2ccc(C)o2)nnn1-c1nonc1N 4.95%
COc1cccc(CC(=O)Nc2nc(-c3cccnc3)cs2)c1 -6.4%
Cc1ccc(N2C(=O)CC(NNc3nc4ccccc4s3)C2=O)cc1 (stereo not given) 7.17%
Cc1ccc(Nc2cc(C)nn2-c2nc(C)cc(C)n2)cc1 14.5%
Cc1cc(=O)[nH]c(-n2nc(C)cc2C)n1 -11.6%
Cc1ccc(S(=O)(=O)N2CCN(Cc3ccccc3)CC2)cc1 -4.43%
Cc1cc(C)c2ccc(NN)nc2c1O 0%
Cc1cc(C)c2ccc(C(=O)O)nc2c1O -7.66%
CCn1c(C)nnc1SCC(=O)Nc1ccc(N2CCOCC2)cc1 10%
O=C(COc1ccccc1[N+](=O)[O-])N1CCC(Cc2ccccc2)CC1 4.09%
Cc1nnc(N/N=C/C(C)c2ccccc2)[nH]c1=O (stereo not given) -2.09%
Cc1nnc(N/N=C/c2c[nH]c3ccccc23)[nH]c1=O 7.38%
S=C(Nc1ccccc1Cl)N(Cc1ccccc1)Cc1cccnc1 4.33%
O=C(CSc1ccc(-c2ccccn2)nn1)N1CCc2ccccc21 -3.41%
Cc1ccc(NC(=O)C[n+]2cc(-c3ccccc3)n3c2CCC3)cc1 -4.1%
Cc1ccc(-c2c[n+](CC(=O)Nc3nc(-c4ccccc4)cs3)c3n2CCC3)cc1 -7.93%
O=C(C[n+]1cc(-c2ccc(F)cc2)n2c1CCC2)Nc1nc(-c2ccc(F)cc2)cs1 20.4%
Cc1ccc(-c2csc(NC(=O)C[n+]3cc(-c4ccccc4)n4c3CCC4)n2)cc1 -8.54%
Cc1ccc(NC(=O)C[n+]2cc(-c3ccc(C)cc3)n3c2CCC3)cc1 -9.5%
O=C(C[n+]1cc(-c2ccccc2)n2c1CCC2)Nc1nc(-c2ccc(F)cc2)cs1 11.3%
O=C(c1cc2ccc([N+](=O)[O-])cc2oc1=O)N1CCOCC1 -3.48%
O=C(COc1ccc(S(=O)(=O)N2CCCCC2)cc1)Nc1ccccc1F -6.38%
O=C(c1ccc(N2CCN(C3CC(=O)N(Cc4cccs4)C3=O)CC2)cc1)c1cccnc1 (stereo not given) 4.02%
O=C(O)c1ccn2c(C(=O)c3ccccc3)c(-c3ccccc3)cc2c1 -13.9%
C[C@H]1COc2c(C3(N)CC3)c(F)cc3c(=O)c(C(=O)O)cn1c23 -7.84%
CN1CCN(c2c(F)cc3c(=O)c(C(=O)O)cn(CCF)c3c2F)CC1 -2.24%
CCn1cc(C(=O)NCC2CCCO2)c(=O)c2cc(F)c(N3CCN(C)CC3)cc21 (stereo not given) 0.68%
C[C@H]1COc2c(N3CCN(C)CC3)c(F)cc3c(=O)c(C(=O)O)cn1c23 -9.45%
CCOc1ccc(C(=O)Nc2ccc(N3CCN(C)CC3)cc2)cc1 -7.33%
CCOc1ccc(C(=O)Nc2ccc(S(=O)(=O)N3CCN(C)CC3)cc2)cc1 8.02%
Cc1cc(C)c(NC(=O)c2cc(S(=O)(=O)N3CCOCC3)ccc2F)c(C)c1 -1.33%
Cc1cc(C)n(CC(=O)N2c3ccccc3Sc3ccc(C(F)(F)F)cc32)n1 -5.1%
Cc1cc[n+](-c2[nH]c(=O)sc2/C=N/N=C(\[O-])CCn2c3ccccc3c3ccccc32)cc1 1.47%
Cn1c(=O)oc2cc(S(=O)(=O)NCCC(=O)N3CCc4ccccc4C3)ccc21 -8.83%
COc1ccc(C(CNS(=O)(=O)c2ccc(F)cc2)N2CCN(C)CC2)cc1 (stereo not given) 3.53%
NC(=O)COC(=O)C12CC3CC(CC(O)(C3)C1)C2 17.4%
CCOc1ccc(C(C)=O)cc1CSc1nc(C)cc(C)n1 4.1%
CC(=O)c1cccc(NC(=O)NC2CCCCC2)c1 -2.42%
COCCn1c(-c2ccc(Cl)cc2)cnc1SCC(=O)NCCc1ccc(OC)c(OC)c1 12.7%
C=COCCn1c(-c2nonc2N)nc2ccccc21 18.4%
CCCOC(=O)C[N+](C)(C)CCOC1CC2CCC1(C)C2(C)C (stereo not given) -23.2%
CCCCOC(=O)C[N+](C)(C)CCOC1CC2CCC1(C)C2(C)C (stereo not given) -9.77%
CCOC(=O)C[N+](C)(C)CCOC1CC2CCC1(C)C2(C)C (stereo not given) 6.45%
CC(C)CCOC(=O)C[N+](C)(C)CCOC1CC2CCC1(C)C2(C)C (stereo not given) -2.94%
CC(C)CCNC(=O)C1(c2cccs2)CCOCC1 -3.36%
O=C(NCc1ccccn1)Nc1cccc(Cl)c1Cl 7.04%
O=C1C=C(O)c2cccc(O)c2C1=O 4.81%
O=C1C=C(O)c2c(O)cccc2C1=O 5.73%
CC(=O)c1cccc(NC(=O)CCc2nnc3ccc(N4CCOCC4)nn23)c1 9.13%
O=c1c2ccccc2nc2c3ccccc3c(NCCN3CCOCC3)nn12 -8.49%
Cc1ccc(-c2csc3nc4c5ccccc5c(NCCCN5CCOCC5)nn4c(=O)c23)cc1 2.89%
COc1cccc(/C=N/NC(=O)c2ccc(CN3c4cccc5cccc(c45)S3(=O)=O)cc2)c1 -6.43%
OC(CNCCc1ccc(Cl)cc1)COc1ccc2ccccc2c1 (stereo not given) 7.14%
Cc1cc(OCC(O)CNC(C)(C)C)ccc1Cl (stereo not given) -6.41%
Cc1nc(N)nc(N/N=C/c2ccccc2)n1 -5.41%
COCC(C)NS(=O)(=O)c1ccccc1 (stereo not given) -1.07%
CC(=O)c1cccc(NC(=O)c2sc3nc4n(c(=O)c3c2C)CCCCC4)c1 11.4%
NC(=S)N/N=C/c1c(O)ccc2ccccc12 -8.26%
O=C(CN1CCOCC1)N/N=C/c1c(O)ccc2ccccc12 3.4%
O=C(CN1CCCc2ccccc21)N/N=C/c1c(O)ccc2ccccc12 41.7%
Oc1ccc2ccccc2c1/C=N/Nc1ccccc1 -2.22%
CCc1nccn1CCC(=O)N1CCCC(N2CCN(c3cccc(Cl)c3)CC2)C1 (stereo not given) -2.69%
CN1CCCN(C(=O)c2cccc3ccccc23)CC1 -0.73%
O=C1CC(C(=O)N2CCN(c3ccc(F)cc3)CC2)CN1CCc1ccccc1 (stereo not given) 5.66%
CCCN(CC(=O)Nc1ccccc1C)C(=O)COc1ccc2c(c1)CCC2 -2.3%
CN1CCCN(C(=O)c2c(F)cccc2Cl)CC1 -6.36%
CCCS(=O)(=O)N1CCN(C(=O)COc2ccccc2)CC1 1.1%
Cn1c(NC(=O)C[n+]2cc(-c3ccc(F)cc3)n3c2CCC3)cc(=O)n(C)c1=O 4.11%
O=C(C[n+]1cc(-c2ccc(F)cc2)n2c1CCC2)Nc1nc(-c2ccccc2)cs1 14.9%
Cn1c(NC(=O)C[n+]2cc(-c3ccc(Cl)cc3)n3c2CCC3)cc(=O)n(C)c1=O 4.64%
O=C(C[n+]1cc(-c2ccccc2)n2c1CCC2)Nc1nc(-c2ccccc2)cs1 2.36%
O=C(C[n+]1cc(-c2ccc(Cl)cc2)n2c1CCC2)N1c2ccccc2Sc2ccccc21 17.8%
O=C(C[n+]1cc(-c2ccccc2)n2c1CCC2)N1c2ccccc2Sc2ccccc21 9.1%
CC1CCc2c(nc3ncnn3c2N2CC(C)OC(C)C2)C1 (stereo not given) -10.6%
Cc1ccc(S(=O)(=O)CCC(=O)Oc2ccc(-c3nnco3)cc2)cc1 -2.63%
COc1cccc(CN2CCN(Cc3cc(OC)c(OC)cc3OC)CC2)c1 -6.37%
